# Screening data (PubChem BioAssay)
# Compounds with a hit are over-represented: about 12% of the library has one in this group of screens.
# JMJD2A Tudor – inhibitors of human JMJD2A Tudor domain; 4.4% of 390,000 active; Potency, µM (highest dose often 114 µM), without a hit: top-dose activity change, negative = inhibition, most hits filed as inhibitors; AlphaScreen JMJD2A-Tudor / H3K4me3 peptide binding; O75164; also: % is scaled to controls: 0 for no effect and ±100 for the full control effect; nearly all actives have a fitted effect of over 50% in size
# BAZ2B inh – blocks human BAZ2B | Q9UIF8 | AlphaScreen BAZ2B-H3K14Ac peptide displacement | Potency, µM (series often up to 114 µM), for inactives: at the highest dose activity change, negative = inhibition, actives largely listed as inhibitors | 4.4% of 360,000 active | AID 504333; also: % is scaled to controls: 0 for no effect and ±100 for the full control effect; nearly all actives have a fitted effect of over 60% in size
#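 In this displacement format the biotinylated H3(5-23) peptide acetylated at Lys14 serves as ligand at 50 nM, with BAZ2B at 50 nM in PBS pH 7.4 containing 0.01% Tween-20. Donor and acceptor beads are 10 ug/mL final.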
# Sfp PPTase inh – Sfp phosphopantetheinyl transferase inhibition | Q9F4F7 | Biochemical Sfp PPTase activity, qHTS | Potency, µM, without a hit: largest response in the series, negative = inhibition, actives largely listed as inhibitors | 3.5% of 310,000 active | AID 1490;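 also: the enzyme is Sfp with the accession as filed and its product quenches rhodamine fluorescence; 0% = enzyme reaction without inhibitor and -100% = no enzyme wells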
#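 Compounds were incubated with enzyme (final 15 nM) for 15 min at room temperature before substrate addition started the reaction. Fluorescence at 525 nm excitation, 598 nm emission was recorded immediately and after 30 minutes.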
# G9a inh – blocks human histone lysine methyltransferase G9a; Q96KQ7; G9a H3K9 monomethylation, AlphaScreen, 2 h; Potency, µM (top dose mostly 102 µM), for inactives: at the highest dose activity, negative = inhibition, most hits filed as inhibitors; 8.8% of 350,000 active; also: % is scaled to controls: 0 for no effect and ±100 for the full control effect; nearly all actives have a fitted effect of over 75% in size
# Target sequence (Q96KQ7 913-1193 limits assumed): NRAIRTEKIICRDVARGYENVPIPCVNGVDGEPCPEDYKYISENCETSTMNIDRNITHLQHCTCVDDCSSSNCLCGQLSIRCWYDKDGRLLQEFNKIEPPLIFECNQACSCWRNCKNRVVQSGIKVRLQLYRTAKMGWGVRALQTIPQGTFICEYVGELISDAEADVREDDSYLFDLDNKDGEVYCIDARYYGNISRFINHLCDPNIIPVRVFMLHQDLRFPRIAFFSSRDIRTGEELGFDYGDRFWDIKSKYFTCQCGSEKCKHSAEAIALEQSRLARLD
#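 AlphaScreen detection with an anti-monomethyl H3K9 antibody quantified product after a 2 h room-temperature reaction containing 500 nM biotinylated H3K9 peptide, 20 µM SAM and 20 nM enzyme, which had been preincubated 15 min with compound.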
# PLK1 PBD block – PLK1 (human) polo-box domain binding inhibition; Plk1 PBD binding of FITC phosphopeptide, fluorescence polarization; Potency, µM, for inactives: max response, negative = inhibition, most hits filed as inhibitors; 2.8% of 360,000 active; AID 720504; also: series mostly up to about 57 µM; % is scaled to controls: 0 for no effect and ±100 for the full control effect; nearly all actives have a fitted effect of over 65% in size
# HP1b binding inh – HP1-beta chromodomain-methylated histone interaction inhibition. AID 540317. 0.56% of 390,000 active. AlphaScreen HP1-beta / biotin-H3K9me3 peptide binding. Potency, µM (series often up to 114 µM), inactives show at the top dose activity change, negative = inhibition, actives largely listed as inhibitors. P83916; also: nearly all actives have a fitted effect of over 70% in size
# Target sequence (P83916 whole entry, looked up): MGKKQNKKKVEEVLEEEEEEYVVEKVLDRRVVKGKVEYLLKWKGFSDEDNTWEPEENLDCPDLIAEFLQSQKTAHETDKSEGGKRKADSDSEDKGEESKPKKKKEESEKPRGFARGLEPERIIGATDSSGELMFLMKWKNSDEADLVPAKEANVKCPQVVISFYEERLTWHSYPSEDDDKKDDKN
#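 HP1-beta protein (50 nM final) preincubated 30 min at room temperature with biotinylated H3(1-18)K9me3 peptide (50 nM) in PBS pH 7.4, 0.01% Tween-20, then compound added for 30 min. AlphaScreen streptavidin donor/nickel chelate acceptor beads (10 ug/mL final), 30 min dark, luminescence read.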
# Numbers without * were called inactive; ? = inconclusive; · = no result shown; [ ] = remark or other dose. Calls follow the shape of the dose curve; as a rule, active = well fitted curve in the direction sought with a large enough effect; inconclusive = small, poorly fitted or top-dose-only effect, or another doubt; inactive = no such curve, though single readings can be large; an effect the other way counts as inactive or inconclusive. Potency is read from the fitted curve at half-maximal effect.
SMILES,JMJD2A Tudor,BAZ2B inh,Sfp PPTase inh,G9a inh,PLK1 PBD block,HP1b binding inh
COC(=O)CCC(=O)c1oc2ccc(Cl)cc2c1NC(=O)CCCN1C(=O)c2ccccc2C1=O,-2.0%,6.5%,35.5µM*,-15.7%[0.0925 µM],0.0%,16.0%
CC[N+]1(C)[C@@H]2CC[C@H]1CC(OC(=O)[C@H]1CC[C@@](C(=O)OC3C[C@H]4CC[C@@H](C3)[N+]4(C)CC)(c3ccccc3)c3ccccc31)C2 (stereo not given in full),·,·,-1.8%,12.5%[21.5 µM],·,·
CC(C)(C)NC(=O)CN(C(=O)CS(=O)CC(=O)Nc1ccc(F)cc1)c1ccccc1 (stereo not given),-15.8%,1.8%,10.7%,50.1µM*,-6.2%,22.0%
Cc1ccc(-c2c(C)sc(NC(=O)C3C4CCC(O4)C3C(=O)O)c2C(=O)OC(C)C)cc1 (stereo not given),?,?,0.5%,-33.4%[0.0925 µM],?,8.5%
CCOc1ccc(NC(=O)c2c(NC(=O)c3ccccc3F)sc3c2CCC3)cc1,-11.1%,2.6%,·,0.5%[59 µM],·,35.7%
C(=N/n1c2ccccc2c2ccccc21)/c1ccco1,?,8.91µM*,-3.8%,?,-10.2%,35.5µM*
NC(=O)c1ccc([N+](=O)[O-])cc1SCc1ccccc1,-29.2%,?,-10.6%,39.8µM*,-21.7%,17.3%
COc1ccccc1Nc1nc(N)nc(CN2CC(C)CC(C)C2)n1 (stereo not given),-7.5%,?,18.1%,10µM*,-3.1%,28.4%
O=C(c1c(F)c(F)c(F)c(F)c1F)N1CCc2ccccc21,56.2µM*,·,·,·,23.8µM*,-13.0%
O=C(NNc1ccc(O)cc1)c1ccc(Br)cc1,?,?,12.6µM*,1.58µM*,-27.8%,?
O=C(NCc1nnc(SCC(=O)N2CCCC2)o1)c1ccccc1,-11.7%,-16.8%,12.0%,55.4%,-5.3%,25.8%
Cc1nnc(C)n1/N=C/c1cc(Br)ccc1O,28.2µM*,7.4%,-22.0%,10µM*,-8.2%,2.4%
CC(C)=C1C2C=CC1C1C(=O)N(c3ccc4c(c3)OCO4)C(=O)C21 (stereo not given),-14.1%,-5.3%,?,10µM*,-3.1%,55.1%
CCOC(=O)N1CCC(N2C(=O)c3ccccc3C2Nc2ccc(S(=O)(=O)N3CCOCC3)cc2)CC1 (stereo not given),-6.5%,1.2%,14.9%,44.7µM*,-1.4%,40.4%
Oc1cccc(C2c3[nH]c4ccccc4c3CCN2Cc2ccc3c(c2)CCO3)c1 (stereo not given),56.2µM*,44.7µM*,9.6%,-44.0%,-2.0%,-34.5%
O=C(CSc1nnnn1C1CC1)Nc1ccc(S(=O)(=O)N2CCOCC2)cc1,-4.0%,-5.5%,·,20.9%[59 µM],-2.9%,31.6%
CC[C@H](C)[C@H](NC(=O)[C@H](CC(=O)O)NC(=O)[C@H](CC(C)C)NC(=O)[C@H](Cc1cnc[nH]1)NC(=O)[C@H](C)NC(=O)[C@H](Cc1ccccc1)NC(=O)[C@H](Cc1ccc(O)cc1)NC(=O)[C@@H](NC(=O)[C@H](C)NC(=O)[C@H](CCC(=O)O)NC(=O)[C@H](CCC(=O)O)NC(=O)[C@H](CC(=O)O)NC(=O)CCC(=O)O)C(C)C)C(=O)N[C@H](C(=O)N[C@@H](Cc1c[nH]c2ccccc12)C(=O)O)[C@@H](C)CC,·,·,-0.1%,·,·,·
Clc1ccccc1OCCCn1ccnc1,17.8µM*,79.4µM*,-6.5%,25.1µM*,4.4%,?
CCCCNC(=O)CCn1c(=O)c2ccccc2n(Cc2ccccc2C#N)c1=O,6.1%,0.7%,·,5.9%[59 µM],·,31.1%
COc1ccc(-c2noc(CNC(=O)c3cc(OC)c(OC)c(OC)c3)n2)cc1,-9.4%,-8.5%,·,1.3%[59 µM],·,15.2%
CCCCC/C=C\C[C@@H]1O[C@H]1/C=C/C(O)C/C=C\CCCC(=O)O (stereo not given in full),·,·,4.7%,·,·,·
O=C(NCc1ccccc1)c1ccc2c(c1)CCN2S(=O)(=O)c1ccccc1,-16.0%,1.3%,·,3.9%[59 µM],·,1.6%
COc1ccc(N2CCN(C(CNC(=O)C(=O)NCC(OC)OC)c3ccco3)CC2)cc1 (stereo not given),-9.7%,-10.3%[57.1 µM],6.2%,-5.6%,5.9%,9.7%
CCc1ccc(C(C)NC(=O)c2ncn[nH]2)cc1 (stereo not given),-18.8%[57.1 µM],50.1µM*,-1.2%,-7.6%[59 µM],-18.7%,56.9%
COC(=O)N1C(=O)[C@](CC(C)C)(c2ccccc2)N1C(=O)OC,-0.7%,-3.2%,-18.1%,79.4µM*,13.4µM*,68.8%
SMILES,JMJD2A Tudor,BAZ2B inh,Sfp PPTase inh,G9a inh,PLK1 PBD block,HP1b binding inh
COc1ccc(C2c3c(oc4ccc(F)cc4c3=O)C(=O)N2Cc2ccc3c(c2)OCO3)cc1 (stereo not given),-16.8%,?,·,3.9%[59 µM],·,52.8%
Nc1c(C(=O)NCCc2ccccc2)sc2nc(N3CCOCC3)c3c(c12)CCCC3,-5.9%,-1.1%,22.4µM*,15.8µM*,-24.8%,79.3%
CC(C)c1noc(-c2ccccc2OCC(=O)Nc2ccc([N+](=O)[O-])cc2)n1,-14.9%,-11.0%,·,?,·,31.4%
O=C(Cc1ccc(Cl)cc1)NNC(=S)NC(=O)c1cccs1,-22.7%,-12.5%,25.9%,35.5µM*,-9.2%,2.4%
CC(=O)OCC(=O)[C@@]12OC(C)(C)O[C@@H]1C[C@H]1[C@H]3C[C@H](F)C4=CC(=O)C=C[C@@]4(C)[C@]3(F)[C@H](O)C[C@@]12C,·,·,46.3%,14.1%[21.5 µM],·,·
CC(C)C[C@@H](CNCC(=O)[C@H](C)NC(=O)c1[nH]cnc1C(=O)N[C@@H](C)CN)NC(=O)c1nc[nH]c1C(=O)N[C@@H](CO)C(=O)O,89.1µM*,·,·,·,-8.8%,26.8%
COc1cc(NCCCCC(C)N)c2nccc(C)c2c1 (stereo not given),·,·,·,·,-3.4%,·
Cc1c(CC(=O)O)c(=O)oc2c(C)c3occ(-c4ccc(F)cc4)c3cc12,-32.6%,?,35.5µM*,4.7%,-13.7%,40.3%
COc1ccc(NC(=S)N(Cc2ccc(N(C)C)cc2)Cc2ccco2)cc1,50.1µM*,31.6µM*,-6.7%,?,-6.8%,?
COc1ccccc1CNC(=O)CN1C(=O)NC2(CCCc3sccc32)C1=O (stereo not given),-11.3%,3.3%,·,10.1%[12.7 µM],-0.9%,39.4%
COC(=O)C1=C(C)N(Cc2cccnc2)C(=O)/C1=C\c1sccc1C,44.7µM*,35.5µM*,-22.0%,·,-3.0%,35.5µM*
Cc1ccsc1C1Nc2ccc3ncccc3c2C2=C1C(=O)CC(C)(C)C2 (stereo not given),-27.9%,-4.6%,9.0%,-0.7%,-7.7%,-3.1%
O=C(OCc1cc2ccccc2[nH]c1=O)c1ccco1,-9.0%,1.3%,-9.9%,-0.6%[12.7 µM],0.8%,24.6%
Cc1ccc(C(=O)Oc2oc(-c3ccco3)nc2C=Nc2ccc(Cl)cc2)cc1,-7.6%,-4.1%,?,50.1µM*,4.74µM*,17.9%
CCOC(=O)c1ccc2c(c1)nc(SCC(=O)c1ccco1)n2CC,?,-12.3%,50.1µM*,?,?,27.8%
O=C(NCCCNC(=O)c1cncc(O)c1)c1cncc(O)c1,-2.3%[11.4 µM],?,1.2%,50.1µM*,?,35.2%
